Screens as filed in PubChem.
ALDH1A1 inh = inhibitors of human aldehyde dehydrogenase 1A1; P00352; Purified ALDH1A1, NADH fluorescence, propionaldehyde substrate; Potency, µM (doses to about 75.3 µM), without a hit: top-dose activity, negative = inhibition, hits mostly inhibitors; actives 7.3% (n = 220,000); AID 1030;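 note: plate controls were no enzyme wells and a reference inhibitor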
Target sequence (P00352 whole entry, looked up): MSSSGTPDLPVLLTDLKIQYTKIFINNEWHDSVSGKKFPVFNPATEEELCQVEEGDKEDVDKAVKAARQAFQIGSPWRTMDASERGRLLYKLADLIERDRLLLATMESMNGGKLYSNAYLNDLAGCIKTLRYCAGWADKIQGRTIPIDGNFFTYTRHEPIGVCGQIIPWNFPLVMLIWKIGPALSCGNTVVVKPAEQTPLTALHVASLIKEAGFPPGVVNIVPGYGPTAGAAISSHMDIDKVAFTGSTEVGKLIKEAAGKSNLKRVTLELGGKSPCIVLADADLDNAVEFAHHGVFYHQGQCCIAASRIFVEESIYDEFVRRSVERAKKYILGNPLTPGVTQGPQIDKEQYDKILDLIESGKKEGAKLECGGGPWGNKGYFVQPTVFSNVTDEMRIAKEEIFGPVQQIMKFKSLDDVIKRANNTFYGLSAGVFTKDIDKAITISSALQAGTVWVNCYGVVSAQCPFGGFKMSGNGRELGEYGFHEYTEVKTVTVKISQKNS
Tau fibril ThT = inhibitors of human tau fibril formation, thioflavin T binding. Potency, µM (top dose mostly 57.4 µM), without a hit: at the top dose activity, negative = inhibition, actives largely listed as inhibitors. recombinant tau K18 P301L, heparin-induced fibrillization, ThT fluorescence. actives 2.1% (n = 270,000); active = well fitted curve in the direction sought with a large enough effect; inconclusive = small, poorly fitted or top-dose-only effect, or another doubt; inactive = no such curve, though single readings can be large; an effect the other way counts as inactive or inconclusive; note: nearly all actives have a fitted effect of over 55% in size
Target sequence (P10636 561-689 P618L limits assumed): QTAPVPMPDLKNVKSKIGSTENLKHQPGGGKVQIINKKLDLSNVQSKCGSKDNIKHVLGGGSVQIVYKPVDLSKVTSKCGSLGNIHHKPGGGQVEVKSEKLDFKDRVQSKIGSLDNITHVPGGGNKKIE
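K18 P301L tau (15 uM + 0.24 uM Alexa 594-tagged), heparin 20 uM, NaOAc pH 7, 6 h 37 C; ThT 30 uM, 1 h RT, ex 450/em 510 nm.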
Tau fluor cs = counter-screen for tau fibril formation inhibitors. AID 1463. actives 0.93% (n = 280,000). Potency, µM (top dose mostly 57.7 µM), for inactives: at the top dose activity change, negative = decrease. tau K18 P301L Alexa594 fluorescence, heparin fibrillization; active = well fitted curve in the direction sought with a large enough effect; inconclusive = small, poorly fitted or top-dose-only effect, or another doubt; inactive = no such curve, though single readings can be large; an effect the other way counts as inactive or inconclusive; note: nearly all actives have a fitted effect of over 55% in size
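Human tau K18 P301L (15 uM unlabeled, 0.24 uM Alexa 594-labeled) in 100 mM sodium acetate pH 7 with 20 uM heparin, 6 hr at 37 C. ThT 30 uM added, 1 hr ambient; Alexa 594 FP and total fluorescence read at 555/632 nm.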
JMJD2E inh = JMJD2E (human) inhibition; AID 2147; B2RXH2; Potency, µM (top dose mostly 57.1 µM), without a hit: at the highest dose activity change, negative = inhibition, usual class: inhibitors; JMJD2E catalytic domain, FDH-coupled NADH fluorescence (FDH is formaldehyde dehydrogenase); actives 1.6% (n = 230,000);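 note: 0% = wells with enzyme and -100% = buffer wells without enzyme; nearly all actives have a fitted effect of over 50% in size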
Tau FP inhib = tau fibrillization inhibition (FP) | K18 P301L tau heparin fibrillization, Alexa594 FP, 6 h | actives 0.39% (n = 280,000) | Potency, µM (doses to about 57.7 µM), for the others: top-dose activity, negative = inhibition, usual class: inhibitors | P10636; active = well fitted curve in the direction sought with a large enough effect; inconclusive = small, poorly fitted or top-dose-only effect, or another doubt; inactive = no such curve, though single readings can be large; an effect the other way counts as inactive or inconclusive; note: nearly all actives have a fitted effect of over 55% in size
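Compound effects on tau fibrillization are measured by Alexa 594 fluorescence polarization (ex 555, em 632 nm). K18 P301L tau is used at 15 uM with 0.24 uM labeled tracer, and 20 uM heparin induces aggregation over 6 hr at 37 C.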
HPGD block = inhibitors of human 15-hydroxyprostaglandin dehydrogenase (HPGD) | Potency, µM, for the others: at the highest dose activity change, negative = inhibition, actives largely listed as inhibitors | AID 894 | actives 4.3% (n = 150,000) | P15428 | purified HPGD, NADH fluorescence kinetic, PGE2 substrate
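20 nM HPGD preincubated 15 min at room temperature with compound in 50 mM Tris-HCl pH 8, 0.01% Tween 20. Started with 1 mM NAD+ and 30 uM prostaglandin E2; NADH fluorescence (360/450 nm) read 5 times over 30-s intervals, last minus first.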
An asterisk follows results filed as active; ? = inconclusive; . = not tested or not shown; [ ] = remark or other dose. Compounds with a hit are over-represented: about 9.9% of the library has one in this group of screens. Unless noted, calls come from the whole dose curve; as a rule, active = well fitted inhibition curve with a large enough effect (not every such curve was filed as active); inconclusive = small, poorly fitted or top-dose-only effect, or another doubt; inactive = no such curve, though single readings can be large or run the other way. Unless noted, % is set by controls: 0 for no effect and ±100 for the full control effect; potency is the fitted concentration of half-maximal effect.

SMILES | ALDH1A1 inh | Tau fibril ThT | Tau fluor cs | JMJD2E inh | Tau FP inhib | HPGD block
CCCCN(C(=O)c1ccc2c(c1)OCO2)c1ccccc1 | 14µM* | ? | -13% | 1% | -12% | .
Cc1ccc(-n2ncc(C(=O)N3CCN(Cc4ccccc4)CC3)c2C2CCN(C(=O)OC(C)(C)C)CC2)c(C)c1 | . | -6% | 6% | . | -1% | .
Cc1ccc2occ(CC(=O)Nc3ccc(Cl)c(C(F)(F)F)c3)c2c1 | . | 0% | ? | . | 14µM* | .
C[C@]12CC[C@H]3c4ccc(OC[C@H]5CO5)cc4CC[C@H]3[C@H]1CC[C@@H]2O | 18%[13.5 µM] | ? | -18%[11.6 µM] | . | -13%[11.6 µM] | .
CC1(C)CC(=O)C2=C(C1)NC(SCC(=O)Nc1ccccc1)=C(C#N)C21CCCCC1 | 22µM* | 6% | ? | ? | ? | ?
O=C(CCc1ccc(O)cc1)c1c(O)cc(O)cc1O[C@@H]1O[C@H](CO)[C@@H](O)[C@H](O)[C@H]1O | 4% | 2% | 2% | 15% | 3% | ?
CNc1cc([N+](=O)[O-])ccc1N/C=C/C(=O)c1cccs1 | ? | 16µM* | ? | -1% | 10% | -17%
COc1ccc(NS(=O)(=O)c2cc(NC(=O)/C=C/c3ccccc3OC)ccc2N2CCCCC2)cc1 | -14% | 3% | -18% | ? | ? | -24%
COc1ccc(Cl)cc1C(=O)Nc1sc2c(c1C(=O)OC(C)C)CCCC2 | . | ? | -24% | . | -9% | .
C[C@@](N)(Cc1ccc(O)cc1)C(=O)O | -5% | ? | ? | 5% | -13% | -11%
c1coc(-c2ncc[nH]2)c1 | 18µM* | -9% | -2% | -7% | -1% | -11%
CCc1ccc(C2=CC(c3cccc(C)c3)n3c(nc4ccccc43)N2)cc1 (stereo not given) | . | ? | -10% | . | -10% | .
Cc1ccc(N=Cc2cc(Br)cc(Cl)c2O)cc1 | 13% | 18µM* | -11% | -18% | ? | .
Cc1ccc(S(=O)(=O)NCc2ccc(C(=O)N3CCN(c4ccccn4)CC3)cc2)cc1 | 7% | -15% | -6% | -29% | 3% | -6%
NNC(=O)c1sccc1OCc1ccc(Cl)cc1Cl | 3.5µM* | -15% | 6% | 5% | -10% | .
CCn1c(=N)c(C(=O)NC2CCCC2)cc2c(=O)n3cc(C)ccc3nc21 | . | -6% | -7% | . | -1% | .
O=C(Nc1nc2ccc(F)cc2s1)c1nc(S(=O)(=O)Cc2ccccc2)ncc1Cl | . | 7.1µM* | -30% | . | -13% | .
CCN(CC)C(=S)SCC(=O)c1ccc(Br)cc1 | 8.9µM* | -14% | -19% | 9% | 0% | ?
CN(C)/C=C/c1onc(-c2ccccc2Cl)c1C#N | 6.3µM* | -13% | -18% | ? | 5% | .
COc1ccc(NC(=O)C(=O)NCCc2csc3nc(-c4ccccc4F)nn23)cc1OC | . | 2% | -1% | . | 4% | .
C=CCc1cccc2cc(C(=O)NC3=C(C#N)CCC3)c(=O)oc12 | 0.89µM* | -24% | -15% | -3% | -8% | -10%
NC1=NC(=O)/C(=C\c2cc([N+](=O)[O-])ccc2Cl)S1 | ? | ? | -20% | -5% | 14% | .
COc1ccccc1CNc1nc2c(S(=O)(=O)c3ccccc3)nnn2c2ccc(Cl)cc12 | . | 15% | 1% | . | ? | .
Cc1ccccc1N1Cc2ccccc2C1 | 28µM* | 6% | 2% | 5% | 0% | ?
O=c1c(Cl)cc(Cl)nn1-c1ccccc1 | 32µM* | -6% | 3% | 4% | -5% | -17%
SMILES | ALDH1A1 inh | Tau fibril ThT | Tau fluor cs | JMJD2E inh | Tau FP inhib | HPGD block
O=C(Nc1ccc2nc(SCC(=O)N3CCCC3)sc2c1)c1cccc(F)c1 | . | -3% | ? | . | -10% | .
O=c1[nH]cc(-c2ccccc2)c(=O)[nH]1 | 16% | 1% | -2% | 10% | -7% | .
CC1CCN(C(=O)c2scc3c2OCCO3)CC1 | -2% | -15% | -5% | -1% | 3% | 16µM*
CN(C)c1ccc(N=Cc2nc(-c3ccccc3)oc2OC(=O)c2ccccc2)cc1 | -11% | ? | -4% | 6% | -8% | -13%
Cc1cc(=O)[nH]c(N/N=C/c2sccc2C)n1 | 3% | 8% | 11% | 6% | 8% | 40µM*
CN(CC(=O)NCc1ccccn1)S(=O)(=O)c1ccc(Br)cc1 | 8% | -2% | 5% | 3% | -2% | .
CCOC(=O)c1ccc(NC(=O)CSCc2ccco2)cc1 | 2.2µM* | ? | -21% | -1% | ? | -27%
Oc1cc2c(cc1O)[C@H](c1ccccc1)CNCC2 | 4% | ? | -14% | 14µM* | -11% | 28µM*
O=C(Nc1ccccc1)C1=C[C@@H](c2coc3ccccc3c2=O)C[C@@H](OCCCCO)O1 | -9% | -7% | -7% | -7% | 7% | .
CCOC(=O)c1c(C)oc2c1c(C=NCc1ccccn1)c(O)c1ccccc12 | ? | 13µM* | ? | 4µM* | -8% | -20%
COc1ccc(Nc2cc(C(=O)NCCCN3CCN(c4ccccc4F)CC3)c3ccccc3n2)c(OC)c1 | . | ? | 7.1µM*[quencher] | . | 5% | .
O=C(Nc1ccc(-c2csc(Nc3ccccc3)n2)cc1)c1cccc(C(F)(F)F)c1 | . | ? | ? | ? | 1% | .
COc1cc2c(cc1OC)CN(CC(=O)Nc1cccc(C)c1)CC2 | -1% | -9% | -16% | ? | 0% | -6%
O=c1c2c(-c3cccs3)csc2ncn1/N=C/c1ccc(OC(F)F)cc1 | -10% | -11% | -23% | ? | -11% | -15%
CC1(C)Cc2c(c(-c3ccccc3)[nH]c(=O)c2C#N)CS1 | 28µM* | -7% | -9% | -23% | -10% | ?
O=c1cc(-c2ccc([N+](=O)[O-])cc2)nc2cc(-c3ccc(Cl)cc3)[nH]n12 | 18% | 2.2µM* | ? | 0% | -1% | -9%
CCn1c(CN2CCOCC2)nc2cc(NC(=O)c3ccc([N+](=O)[O-])cc3)ccc21 | . | -9% | -3% | . | -2% | .
O=C(Nc1ccccc1)C1=C[C@@H](C2CCCCC2)C[C@@H](OCc2ccc(CO)cc2)O1 | 4.5µM* | ? | -19% | -14% | -3% | .
Cc1ccccc1NC(=O)CC1(c2ccc(N(C)C)cc2)C(=O)c2ccccc2C1=O | 13µM* | -3% | -13% | -2% | -10% | -20%
